Here are results for 39 compounds from PubChem BioAssay (EPA / NIEHS).

More than one record can exist for a structure, and the calls need not agree. Calls of active or inactive are those of the source. The calls were made as follows: active = hit-call score of the fitted dose curve at least 0.9, where 1 is the maximum; inactive = score below 0.9.

Read-out in the experiment: matrix metalloproteinase-3 (MMP3), MMP3 (gene 4314)
In words: LTEA_HepaRG_MMP3: Life Technologies and Expression Analysis (LTEA) Assay for matrix metalloproteinase-3 (MMP3) using HepaRG (AID 2283519). As to conditions: mRNA level, 48 h; actives raise or lower the signal. As to the method: LTEA_HepaRG is a cell based, multiplexed-readout assay that uses HepaRG, a human liver cell line, with measurements taken at 48 hours after chemical dosing on a 96-well plate.LTEA_HepaRG_MMP3 is one of 102 assay component(s) measured in the LTEA HepaRG cell culture assay. It is a marker of Fibrosis.Data from the assay component LTEA_HepaRG_MMP3 was analyzed into 1 endpoint. This assay endpoint, LTEA_HepaRG_MMP3, was analyzed with bidirectional fitting relative to DMSO as the negative control and baseline of activity. Using a type of inducible reporter, measures of mRNA induction for gain or loss-of-signal activity can be used to understand regulation of transcription factor activity. To generalize the intended target to other relatable targets, this assay endpoint is annotated to the protease intended target family, where the subfamily is matrix metalloproteinase.
A total of 1060 chemcials from the ToxCast library were tested in eight-point concentration-response experiments. Cell culture and cytotoxicity assays were conducted at Thermo Fisher Scientific's Custom Services facility (Madison, WI). A single lot of human HepaRG cells (Thermo Fisher Scientific, Frederick, MD) was used for the cell culture experiments. 96-well format collagen type I coated plates of human HepaRG cells were prepared using established methods. Briefly, cryopreserved HepaRG cells were thawed, plated at a density of approximately 100,000 cells/well in HepaRG Thaw, Plate, and General Purpose media (HPRG770, Thermo Fisher Scientific), and incubated for 48 hours. 0.5% DMSO was selected as vehicle control to balance the requisite need of DMSO in HepaRG cultures to maintain differentiation (for example, baseline metabolism, proportions of hepatocytes vs. cholangiocytes), while enabling further hepatic receptor pathway activation (for example, PXR and CAR) in response to chemical exposure. 48 hours after plating, the culture medium was replaced with HepaRG Serum-Free Incudtion Media. Cells were exposed to each test chemical in duplicate and maintained in CO2 incubators for another 48 hours. Chemical plates were thawed to room temperature and 200x concentrations of treatment groups were prepared. 8-point conentration-reponse curves were made with the highest exposure at 100 uM, followed by half-log dilutions, all in 0.5% DMSO. Each test plate contained variouse controls, induction positive controls (1mM phenobarbital), cytotoxicity positive controls ([…] aflatoxin B1), vehicle controls (0.5% DMSO), and total lysis controls (0.5% DMSO). Cell morphology images were taken using an Essen IncuCyte FLR automated microscope, with six 96-well plates imaged in about 24 minutes. Images were captured and exported and JPEG files. Spent culture media was transfered to black-well plates for the LDH assay, and remaining media was sorted at -80 C for later use. Cells were treated with RLT buffer and frozen until shipped for gene expression analysis. Total RNA was isolated from the cell suspension in 75 uL of Buffer RLT (Qiagen, Germantown, MD 20874) by Quintiles/Expression Analysis (Durham, NC) using a custom isolation procedure. Total RNA from each plate well was transferred to a preamplification plate. Fluidigm's 96.96 Dynamic ArrayTM (Fluidigm, Amsterdam, the Netherlands) technology was used for gene expression analyses by quantitative reverse transcription polymerase chain reaction (qRT-PCR, performed by Quintiles/Expression Analysis, Durham, NC)89. Standard TaqManTM Assays (Applied Biosystems/ThermoFisher Scientific, Foster City, CA) were used to assess the expression of 93 genes selected based on their selectivity and sensitivity to important hepatic receptors known to be modulated by environmental chemicals; importance in human hepatocyte functionality; and hepatotoxicity. […]
For `C=CCC1=C(C)[C@@H](OC(=O)[C@@H]2[C@@H](C=C(C)C)C2(C)C)CC1=O`, the compound was classed as inactive.
With `COC(=O)C=C(C)OP(=O)(OC)OC`, the compound was classed as inactive.
`COP(N)(=O)SC` (stereo not given): the outcome was inactive.
For `CC1=C(C(=O)Nc2ccccc2)SCCO1`, the call was inactive.
With `CCCN(CCC)c1c([N+](=O)[O-])cc(S(N)(=O)=O)cc1[N+](=O)[O-]`, the compound was called inactive and the AC50 is 83.6 µM (active).
Regarding `Cc1cc(Cl)ccc1OCC(=O)O`, the call was inactive.
`COC(=O)c1ccccc1C(=O)OC`: the outcome was inactive.
With `OC(c1ccc(Cl)cc1)(c1cncnc1)c1ccccc1Cl` (stereo not given), the compound was called inactive.
The same measure, in the same setting: under `CCON=C(CC)C1=C(O)CC(c2c(C)cc(C)cc2C)CC1=O` (stereo not given) stands “inactive”.
Regarding `CCNc1nc(Cl)nc(NC(C)C)n1`, the compound was called inactive.
Consider `O=C(O)COc1nc(Cl)c(Cl)cc1Cl`, for which the compound was called inactive.
Consider `CC(C)C1(C)N=C(c2nc3ccccc3cc2C(=O)O)NC1=O` (stereo not given), for which the result was inactive.
`C=CCC1=C(C)C(OC(=O)C2C(C=C(C)C)C2(C)C)CC1=O` (stereo not given): the compound was called inactive.
In the case of `CON(C)C(=O)Nc1ccc(Cl)c(Cl)c1`, the call was inactive.
For the compound `CCNc1nc(Cl)nc(NCC)n1`, the compound was classed as inactive.
Consider `Cc1c(F)c(F)c(COC(=O)C2C(/C=C(\Cl)C(F)(F)F)C2(C)C)c(F)c1F` (stereo not given), for which the outcome was inactive.
Same read-out and setting: under `Fc1ccc(Oc2ccnc3cc(Cl)cc(Cl)c23)cc1` stands “inactive”.
With `N#Cc1nn(-c2c(Cl)cc(C(F)(F)F)cc2Cl)c(N)c1S(=O)C(F)(F)F` (stereo not given), the AC50 is 50.2 µM (active).
With `Oc1ccccc1-c1ccccc1`, the compound was called inactive.
As for `COc1ccc(C(c2ccc(OC)cc2)C(Cl)(Cl)Cl)cc1`, the outcome was inactive.
In the case of `N#Cc1cc(Br)c(O)c(Br)c1`, the concentration at half-maximal activity (AC50) was 2.69 µM (active).
Turning to `CCc1nn(C)c(C(=O)NCc2ccc(C(C)(C)C)cc2)c1Cl`, the compound was classed as inactive.
For the compound `Cc1ccc(-c2c(Cl)nc(C#N)n2S(=O)(=O)N(C)C)cc1`, the compound was called inactive.
On to `CN(C)C(=S)SSC(=S)N(C)C`, for which the result was inactive.
`CCCCOC(=O)c1ccccc1C(=O)OCCCC`: the compound was called inactive.
`COc1cnc(OC)n2nc(NS(=O)(=O)c3c(OCC(F)F)cccc3C(F)(F)F)nc12`: the result was inactive.
Same read-out and setting: under `CCCCNC(=O)n1c(NC(=O)OC)nc2ccccc21` stands “inactive”; under `COc1nc(NC(C)C)nc(NC(C)C)n1`, “inactive”.
Regarding `CCOP(=S)(OCC)SCn1c(=O)oc2cc(Cl)ccc21`, the result was inactive.
`O=C(O)c1nc(Cl)ccc1Cl`: the result was inactive.
For `COC(=O)C(C)Oc1ccc(Oc2ccc(Cl)cc2Cl)cc1` (stereo not given), the call was inactive.
On to `CCOC(=O)CC(SP(=S)(OC)OC)C(=O)OCC` (stereo not given), for which the result was inactive.
Consider `N#CC(CCc1ccc(Cl)cc1)(Cn1cncn1)c1ccccc1` (stereo not given), for which the concentration at half-maximal activity (AC50) was 86 µM (active).
In the case of `CNC(=O)ON=CC(C)(C)SC`, the compound was called inactive.
`CS/C(C)=N/OC(=O)N(C)SN(C)C(=O)O/N=C(\C)SC`: the outcome was inactive.
On the same count and under the same terms, the value for `C=CC1(C)OC(=O)N(c2cc(Cl)cc(Cl)c2)C1=O` (stereo not given) was “inactive”; that for `O=C(Nc1ccccc1)Nc1ccnc(Cl)c1` was “inactive”.
With `CC1COC(Cn2cncn2)(c2ccc(Oc3ccc(Cl)cc3)cc2Cl)O1` (stereo not given), the AC50 is 31.7 µM (active).
In the case of `CCOC(=O)C(Cl)Cc1cc(-n2nc(C)n(C(F)F)c2=O)c(F)cc1Cl` (stereo not given), the call was inactive.
